# Bioassay records from PubChem.
# MITF act: activators of MITF-driven TRPM1 promoter activity in SK-MEL-5 cells; activation, % at 12.5 µM; SK-MEL-5 TRPM1-promoter luciferase, 24 h; % of positive control, neutral wells = 0; 300,000 compounds, 0.75% hits;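 active means mean activation of at least 80% with every replicate also reaching 80%; inconclusive means mean reaches 80% but some replicate falls short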;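 further: 0% = neutral control wells and 100% = parthenolide positive control wells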
# HIV Env fusion: inhibitors of HIV Env-mediated cell fusion; HeLa-JRFL Env/CEM21 cell fusion, luciferase; inhibition, % at 12.3 µM; 360,000 compounds, 1.1% hits; AID 651610;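 active means mean replicate inhibition score of at least 50 and every replicate individually at or above 50; inconclusive means only one of the two criteria met; inactive means mean below 50 and not all replicates reaching 50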;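 further: 0% = plate neutral controls and 100% = maraviroc near 300 nM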
# Wnt act: activates Wnt/beta-catenin signaling in a reporter cell assay; activator, plate reader; 300,000 compounds, 1.2% hits; activation, % at 9.35 µM; in the data active means activation above about 30%, passing the limit was not always enough; inconclusive means no clear call, values can overlap the other calls;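 further: 0% = neutral control wells and 100% = positive control wells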
# GSIS activator: primary screen for activators of insulin secretion dependent on glucose, INS-1E cells, GLuc reporter luminescence; INS-1E GLuc reporter insulin secretion, 2-3 h; activation, % at 16.6 µM; 370,000 compounds, 0.61% hits;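 active means lowest replicate activation of at least 40%, so every replicate reaches that level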;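 further: 0% = median of neutral control wells and 100% = median of IBMX positive control wells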
# CFTR F508del cor: CFTR F508del correction in bronchial cells; AID 720511; 350,000 compounds, 0.36% hits; CFBE cells, YFP halide quenching; stimulated with forskolin plus potentiator P3; % fluorescence drop versus neutral controls; activity (quench increase), % at 7.58 µM;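 active means mean added fluorescence quench of at least 8% versus neutral control, with both replicates also reaching 8%; inconclusive means only one of the mean or replicate conditions met; inactive means mean below 8% and not both replicates reaching 8%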;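 further: cells transiently co-express mutant CFTR-F508del with the halide-sensitive YFP; corrector assay measuring rescue of mutant channel to the surface after 24 h compound exposure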
# The depositor's hits bear a star; i = inactive; ? = inconclusive; / = no result shown; ! = repeats disagree; [ ] = dose if it differs, or a comment. Shown are actives, neighbours in structure and some others; about 2.7% of the full set was active somewhere.
SMILES,MITF act,HIV Env fusion,Wnt act,GSIS activator,CFTR F508del cor
COCCCNC1=C(Cl)C(=O)c2ccccc2C1=O,/,10,0,-3,-4
CC[C@H]1C/C=C\C[C@@H](c2ccc(F)cc2)NC(=O)CCC(=O)N1,/,/,/,2,/
Cc1ccc(C)c(OCc2nc3ccccc3[nH]2)c1,69,-29,46*,4,2
Cc1ccccc1-c1nnc(SCC#N)o1,-6,11,-1,-7,-1
Nc1c(Cl)cc2c(c1Oc1ccccc1)C(=O)c1ccccc1C2=O,26,125*,2,/,/
CCOC(=O)CSc1nc2ccccc2c(=O)n1NC(=O)c1ccccc1,49,-177,38*,/,/
CO[C@@H]1CN(C)C(=O)c2cc(NC(=O)NC3CCCCC3)ccc2OC[C@@H](C)NC[C@@H]1C,/,/,/,14,1
Cc1ccc(CSc2ccc(-c3cccs3)nn2)cc1,109*,-231,/,45,/
COCC#Cc1ccc2c(c1)O[C@@H](CN(C)C(=O)Nc1ccc(OC)cc1)[C@@H](C)CN([C@@H](C)CO)S2(=O)=O,/,12[16.7 µM],/,-2,2
O=[N+]([O-])c1cccc(-c2nc(-c3cccs3)c(-c3cccs3)[nH]2)c1,-15,-84,-1,/,/
COc1ccc(OC2C(=O)N(Cc3ccc(F)cc3)C2c2cc(OC)c(OC)c(OC)c2)cc1 (stereo unspecified),10,-70,-2,4,/
C[C@@H]1CN([C@@H](C)CO)C(=O)c2cccc(NC(=O)c3cnccn3)c2O[C@@H]1CN(C)S(=O)(=O)c1cn(C)cn1,/,-2[16.7 µM],/,-3,2
CCCc1nnc2n1N=C(c1ccc(OC)c(OC)c1)CS2,-9,/,0,106*,4
COc1cc(SC)ccc1C(=O)Nc1cc(C)c(OCC(=O)N2CCOCC2)c(C)c1,20,-9,7,-2,6
COC(=O)C1=C(C)N(Cc2ccc(C(F)(F)F)cc2)C(=NCc2ccccc2)NC1c1cccc(C(F)(F)F)c1 (stereo unspecified),/,45,-28,158*,-4
CN1CCN(C(=O)C[C@H]2CC[C@@H]3[C@@H](COc4ccc(NC(=O)c5cscn5)cc4C(=O)N3C)O2)CC1,/,-26[16.7 µM],/,0,1
CCCCn1c(=O)n(C)c(=O)c2c3c(sc21)COC(C)(C)C3,-3,/,-1,45*,/
CC1(C)CC(N2CCCC2)=CC(=[N+]2CCCC2)C1,-32,59*,3,-33,/
Cc1ccsc1C(=O)OCC(=O)N1CCc2ccccc2C1,92*,-63,11,6,3
O=C(C[C@H]1C=C[C@@H](NC(=O)c2ccccn2)[C@H](CO)O1)NCc1cccc(F)c1,/,-5[16.7 µM],/,7,3
CN(C)S(=O)(=O)N1C(=O)c2ccccc2C1=O,4,-6,1,5,1
COc1ccc2c3c([nH]c2c1)[C@@H](CO)N(C(=O)c1ccncc1)CC31CCN(Cc2cccnc2)CC1,/,-15[16.7 µM],/,-7,-2
CCOC(=O)[C@]12CCC=C1N(Cc1ccccc1)C(=O)[C@H](CC(=O)NCC13CC4CC(CC(C4)C1)C3)C2,/,64*,-4,-23,-1
CC(C)Sc1nnc(NC(=O)c2ccc3c(c2)OCO3)s1,88*,-69,0,15,-2
C(/C=C/c1ccccc1)=N/N1CCN(c2ccccc2)CC1,94*,-85,-1,40,/
SMILES,MITF act,HIV Env fusion,Wnt act,GSIS activator,CFTR F508del cor
COc1ccccc1N1CCN(C2=Nc3cccc4cccc2c34)CC1,95*,-105,-3,-13,/
CN1CCN(C(=O)C[C@@H]2CC[C@H]3[C@@H](COC[C@@H](O)CN3C(=O)C3CC3)O2)CC1,/,/,/,3,-4
CCCNC(=O)N1C[C@H](C)[C@H](OC)CN(C)C(=O)c2ccc(NC(=O)C3CCC3)cc2OC[C@H]1C,/,-2[16.7 µM],/,-4,0
CCn1ncc(C2=NOC(C(=O)Nc3cccnc3)C2)c1C (stereo unspecified),1,-10,-10,26,/
CC12CN(C(=O)c3ccccc3Br)CC(C)(CN(C(=O)c3ccccc3Br)C1)C2=O,/,32,41*,-6,0
CC(C)c1ccc(NC(=O)c2snc3ccc(Cl)cc23)cc1,120*,-53,22,-7,1
O=C(Nc1cnc2ccccn2c1=O)c1ccc(Cl)cc1,86*,-127,/,7,/
CSc1ccccc1OCc1cc(C(=O)NCc2cccc(C)n2)no1,96*,-71,26,11,1
COc1ccc(C(=O)OCCc2ccc(O)cc2)cc1,130*,/,17,/,0
CC1(Cc2ccccc2OC(F)(F)F)C(=O)Nc2ccc(OC(F)(F)F)cc21 (stereo unspecified),/,19,-1,-48,2
Cc1ccc2[nH]c(-c3ccccc3)cc(=O)c2c1,-12,i,12,/,10*
COc1ccc2cc(C3CC=C(CO)CN3S(=O)(=O)c3ccccc3[N+](=O)[O-])n(C(=O)OC(C)(C)C)c2c1 (stereo unspecified),/,65*,-8,-26,0
C[n+]1c2n(c3ccccc31)N=C(c1ccccc1)CS2,-24,61*!,-1,-7,3
COc1ccc(CNc2nc3ccccc3n2C)c(OC)c1,40,-30,10,6,-2
COc1ccc(C2CC(=O)N(C)c3ccccc3S2)cc1OC (stereo unspecified),35,-2,54*,/,/
C[C@H](CO)N1C[C@H](C)[C@@H](CN(C)Cc2ccc3c(c2)OCO3)Oc2ccc(NC(=O)CCN3CCOCC3)cc2C1=O,/,-17[16.7 µM],/,10,2
CCOc1ncccc1C(=O)Nc1ncc(C)s1,2,-8,1,110*,8
CC(C)(C)c1ccc(-c2cc(NC(=O)Cc3c[nH]c4ccccc34)ccc2Nc2cccnc2)cc1,/,74*,-6,57*,-2
C[C@@H]1CN([C@@H](C)CO)S(=O)(=O)c2ccc(C3=CCCCC3)cc2O[C@@H]1CN(C)Cc1ccccn1,/,6[16.7 µM],/,0,3
Cc1ccc(C)c(OCC(=O)Nc2c[nH]c(=O)[nH]c2=O)c1,-16,57*,-8,10,/
C[C@@H]1CCCCO[C@@H](CN(C)C(=O)CCC(F)(F)F)[C@@H](C)CN([C@H](C)CO)C(=O)c2cc(NS(C)(=O)=O)ccc2O1,/,2[16.7 µM],/,16,-1
O=C(COc1ccccc1Br)NC(=O)NC1CCCC1,141*,/,11,15,-4
O=C1N[C@H](Cc2ccccc2)COCc2cn(nn2)CC[C@@H]1Cc1cccc(Cl)c1,/,/,/,-8,/
CC(C)Oc1ncnc2c1[nH]c1ccccc12,/,-2,-1,-31,10*
COc1ccc(C(=O)CSC#N)cc1OC,-14,i,4,29,4
SMILES,MITF act,HIV Env fusion,Wnt act,GSIS activator,CFTR F508del cor
N#Cc1c(-c2ccco2)cc(C2CC2)nc1N,1,-62,/,71*,/
Cc1ccc(CSCCNC(=O)c2ccc(Cl)c(S(=O)(=O)N3CCOCC3)c2)cc1,-6,85*,-4,/,/
C[C@H](CO)N1C[C@H](C)[C@@H](CN(C)C(=O)Nc2ccc(F)cc2)Oc2ccc(NC(=O)C3CC3)cc2C1=O,/,4[16.7 µM],/,14,-1
COc1ccc(/C=N/NC(=O)c2cc3c(OC)ccc(OC)c3[nH]2)cc1O,-12,-259,-7,5,0
CC1(c2ccccc2)NC(=S)N2C1NC(=S)N2c1ccccc1 (stereo unspecified),4,-39,/,/,/
CC(C)c1ccc(-c2nc(N3CCCC3)nc3n[nH]c(N)c23)cc1,-3,27,/,/,/
